Only some compounds are listed: those with a hit (about 6.5% of all), similar ones and a draw of the others.
HCMV antiviral: inhibitors of human cytomegalovirus; HFF cells, HCMV-luciferase reporter, 72 h; hits give low values; activity change, negative = inhibition, % at 57.5 µM; 4.5% of 410,000 active; AID 1259415; in the data active = activity change below about -60%; inconclusive = no clear call, values can overlap the other calls; inactive = above about -39%
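Human foreskin fibroblasts infected with luciferase-reporter HCMV at MOI 1 PFU/cell, compounds at two doses. Luciferase measured 72 h post infection; normalized to buffer-only basal and Salinomycin (10uM) controls.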
Marburg entry inh: blocks Marburg virus binding to or entry into cells. AID 540276. Potency, µM (series often up to 37.8 µM), usual class: inhibitors. 1.8% of 300,000 active. Marburg virus pseudotyped entry inhibition, cell reporter; calls by dose curve; tested in HEK293 cells
FMDV antiviral: blocks foot and mouth disease virus. FMDV antiviral cell-based qHTS. AID 1159524. 1.2% of 410,000 active. Potency, µM (series often up to 57.9 µM), most hits filed as inhibitors; calls by dose curve; tested in HEK293T cells; also: read-out not given here; nearly all actives have a fitted effect of over 45% in size
Vaccinia Venus: vaccinia inhibition (Venus reporter); Vaccinia virus Venus reporter expression, fluorescence; Potency, µM (titrated, usually from 36.5 µM), most hits filed as inhibitors; 0.46% of 330,000 active; calls by dose curve; tested in A549 cells; also: nearly all actives have a fitted effect of over 30% in size
VACV mCherry inh: inhibitors of vaccinia virus infection (mCherry reporter signal); 0.63% of 310,000 active; Vaccinia virus mCherry reporter infection, fluorescence; Potency, µM (top dose mostly 36.5 µM), most hits filed as inhibitors; calls by dose curve; tested in A549 cells; also: nearly all actives have a fitted effect of over 35% in size
LASV entry inh: inhibitors of Lassa virus binding or cell entry; Lassa virus pseudotype entry inhibition, cell reporter; Potency, µM (doses to about 37.9 µM), actives largely listed as inhibitors; 1.2% of 300,000 active; calls by dose curve; tested in HEK293 cells; also: nearly all actives have a fitted effect of over 50% in size
Each line names hits and unclear results; the compound was inactive in the other large screens.

COc1cc(/C=N/NC(=O)c2ccoc2C)ccc1O	Marburg entry inh inconclusive
CC(=O)Nc1nnc2n1CCS2	none (no result: Marburg entry inh)
CCC(C)Oc1ccc(C(=O)Nc2ccc(CN3CCOCC3)cc2)cc1 (stereo unspecified)	HCMV antiviral -80, FMDV antiviral inconclusive (no result: Marburg entry inh, Vaccinia Venus, VACV mCherry inh, LASV entry inh)
COc1ccc(/C=N/NC(=O)CSc2nnc(CCCc3ccc(OC)c(C)c3)o2)cc1	Marburg entry inh inconclusive, Vaccinia Venus inconclusive, LASV entry inh 7.9µM (no result: VACV mCherry inh)
CCc1cccc2sc(N3CCN(C(=O)c4ccc([N+](=O)[O-])o4)CC3)nc12	Marburg entry inh 5µM, FMDV antiviral inconclusive, Vaccinia Venus inconclusive, VACV mCherry inh inconclusive, LASV entry inh inconclusive (no result: HCMV antiviral)
Nc1cc[n+](CC(=O)c2ccc3c(c2)OCCO3)cc1	HCMV antiviral -82, FMDV antiviral inconclusive, LASV entry inh inconclusive (no result: Vaccinia Venus, VACV mCherry inh)
NC(=O)C1CCCN(Cc2ccc3c(c2)CN(Cc2ccccc2)CCO3)C1 (stereo unspecified)	none (no result: HCMV antiviral, Marburg entry inh, LASV entry inh)
CN(C)c1c2ccccc2nc2c(F)c(F)c(F)c(F)c12	FMDV antiviral 28µM (no result: HCMV antiviral, Marburg entry inh, Vaccinia Venus, VACV mCherry inh, LASV entry inh)
CC1CCN(c2ccc(C(=O)NCc3ccco3)cc2[N+](=O)[O-])CC1	Marburg entry inh inconclusive, LASV entry inh 6.51µM
CN1CCc2cc(O)cc3c2C1Cc1ccc(O)c(O)c1-3 (stereo unspecified)	Marburg entry inh inconclusive (no result: HCMV antiviral, LASV entry inh)
Cc1cc(SC#N)cc(C)c1NC(=O)CCl	HCMV antiviral -83.2
CN(C)c1ccc(/C=C/c2nc3ccccc3o2)cc1	none (no result: HCMV antiviral, Marburg entry inh, FMDV antiviral, LASV entry inh)
S=C(NCc1cccnc1)Nc1ccc(Oc2ccccc2)cc1	HCMV antiviral -71 (no result: Marburg entry inh, Vaccinia Venus, VACV mCherry inh, LASV entry inh)
COc1ccc2c(/C=C/c3cc[n+](C)cc3)c[nH]c2c1	HCMV antiviral -99, FMDV antiviral inconclusive, VACV mCherry inh inconclusive
Cc1cc(C(=O)OCC(=O)N(C)c2ccccc2)ccc1[N+](=O)[O-]	HCMV antiviral -62.9
CC(C)c1ccc(NC(=O)Nc2nc(C(N)c3ccccc3Cl)cs2)cc1 (stereo unspecified)	HCMV antiviral -70, FMDV antiviral inconclusive (no result: Marburg entry inh, LASV entry inh)
COc1cccc(/C=C/C(=O)Nc2ccc3nc(N4CCN(C)CC4)cc(C)c3c2)c1OC	HCMV antiviral -106, Marburg entry inh inconclusive, LASV entry inh inconclusive
COc1cc(C2c3cc4c(cc3OC(N3CCCC3)C2C)OCO4)cc(OC)c1O (stereo unspecified)	none
COc1cccc(CN2CCCC(c3nc(C)ncc3-c3ccc(F)cc3)C2)c1OC (stereo unspecified)	none (no result: HCMV antiviral, Marburg entry inh, LASV entry inh)
CN(CC(=O)Nc1ccc(Cl)c(C(F)(F)F)c1)C(=O)C1CC(=O)N(Cc2ccco2)C1 (stereo unspecified)	HCMV antiviral -90
CC[C@@H]1C=C(C)C[C@H](C)C[C@H](OC)[C@H]2O[C@@](O)(C(=O)C(=O)N3CCCC[C@H]3C(=O)O[C@H](/C(C)=C/[C@@H]3CC[C@@H](O)[C@H](OC)C3)[C@H](C)[C@@H](O)CC1=O)[C@H](C)C[C@@H]2OC	Marburg entry inh 6.5µM, LASV entry inh inconclusive (no result: HCMV antiviral, FMDV antiviral, Vaccinia Venus, VACV mCherry inh)
CN1CCN(c2nc3c(=O)[nH]c(N)nc3n2C2OC(CO)C(O)C2O)CC1 (stereo unspecified)	none (no result: HCMV antiviral, Marburg entry inh, FMDV antiviral, LASV entry inh)
CC(=O)c1cccc(-c2csc3ncnc(Sc4nnnn4C)c23)c1	HCMV antiviral inconclusive, FMDV antiviral 35.5µM (no result: Marburg entry inh, Vaccinia Venus, VACV mCherry inh, LASV entry inh)
CCC1(c2ccccc2)NC(=O)N(Cc2ccc(C(=O)OC)cc2)C1=O (stereo unspecified)	none
CC1(C)N=C(N)N=C(N)N1c1ccc(OCC(=O)N2CCOCC2)cc1	none (no result: Marburg entry inh, LASV entry inh)
CCOc1ccc(NC(=S)NC23CC4CC(CC(C4)C2)C3)cc1	none (no result: Marburg entry inh, Vaccinia Venus, VACV mCherry inh, LASV entry inh)
CC1(C)N=C(N)N=C(N)N1CCCCc1ccccc1	HCMV antiviral -98, Marburg entry inh inconclusive, Vaccinia Venus 1µM, VACV mCherry inh 0.71µM, LASV entry inh inconclusive
Clc1ccc2c(N3CCCC3)ccnc2c1	HCMV antiviral inconclusive (no result: Vaccinia Venus, VACV mCherry inh)
Clc1ccccc1-c1nc2c(NCc3ccccc3)nccc2[nH]1	none (no result: Marburg entry inh, FMDV antiviral, Vaccinia Venus, VACV mCherry inh, LASV entry inh)
O=C(Nc1ccn(Cc2c(F)c(F)cc(F)c2F)n1)c1ccc(COc2ccccc2Cl)cc1	HCMV antiviral -70.8, Marburg entry inh inconclusive, Vaccinia Venus inconclusive, LASV entry inh inconclusive
COc1ccccc1OC(=O)c1cc2ccccc2oc1=O	Marburg entry inh inconclusive, LASV entry inh inconclusive
Cc1ccccc1OCc1nc2ccccc2c(=O)n1/N=C/c1c[nH]c2ccccc12	LASV entry inh inconclusive
CC(=O)Nc1nonc1-c1nnc(SCC(=O)Nc2cc(C)ccc2C)n1-c1ccccc1	FMDV antiviral inconclusive
Cc1cc(-c2ccnc(-n3ncc(C(=O)NCC(C)(C)N4CCOCC4)c3C)n2)c(C)s1	none (no result: HCMV antiviral, Marburg entry inh, LASV entry inh)
COc1cc(NC(=O)c2ccc(S(=O)(=O)N(C)c3ccccc3)cc2)cc(OC)c1	HCMV antiviral -79 (no result: Marburg entry inh, LASV entry inh)
CC(C)(C)OC(=O)N1CCN(c2ccc(CNC(=O)c3ccc(Cl)cc3)cc2)CC1	HCMV antiviral -95, Marburg entry inh inconclusive, FMDV antiviral 25µM, LASV entry inh inconclusive (no result: Vaccinia Venus, VACV mCherry inh)
C=C(C)CNC(=S)NN=C1c2ccccc2-c2ccccc21	Marburg entry inh inconclusive, LASV entry inh inconclusive (no result: HCMV antiviral)
O=C(COC(=O)c1cccc(F)c1)Nc1ccc(Cl)cn1	HCMV antiviral -99 (no result: Marburg entry inh, Vaccinia Venus, VACV mCherry inh, LASV entry inh)
CCOc1ccc(C2c3[nH]c4ccccc4c3CCN2C(=O)CSc2ccccc2)cc1 (stereo unspecified)	LASV entry inh 6.3µM (no result: Marburg entry inh)
COc1ccc(C(=O)/C=C/Nc2cc(C)ccn2)cc1	Marburg entry inh 1.3µM, LASV entry inh inconclusive
CCc1cc(C(=O)NNC(=S)NC(C)c2ccccc2)cs1 (stereo unspecified)	HCMV antiviral -73 (no result: Vaccinia Venus, VACV mCherry inh)
CCC(c1nnnn1CCc1ccccc1)N(Cc1ccco1)Cc1cc2c(C)ccc(C)c2[nH]c1=O (stereo unspecified)	Marburg entry inh 14.1µM, Vaccinia Venus inconclusive, LASV entry inh inconclusive (no result: VACV mCherry inh)
CCOC(=O)C1=C(NC(=S)NC(=O)c2ccccc2)c2ccccc2CC1C(C)C (stereo unspecified)	HCMV antiviral -77, Marburg entry inh 0.79µM, VACV mCherry inh inconclusive, LASV entry inh 0.89µM
COC(=O)c1ccc(OCC2c3cc(OC)c(OC)cc3CCN2C(=O)Cc2ccc(OC)c(OC)c2)cc1 (stereo unspecified)	none (no result: Marburg entry inh)
CCOc1ccc(-n2c(=O)c3c(C)c(C)sc3n(CC(=O)C(C)(C)C)c2=O)cc1	none
O=C(N/N=C/c1ccc(O)cc1O)c1ccc(CN2C(=O)c3cccc4cccc2c34)cc1	HCMV antiviral -101.4, Marburg entry inh 3.16µM, Vaccinia Venus inconclusive, VACV mCherry inh 2.51µM, LASV entry inh 5.17µM
COCCCNC(=O)c1cccn2c(=O)c3cc4ccccc4cc3nc12	HCMV antiviral -81, Marburg entry inh inconclusive, LASV entry inh inconclusive (no result: Vaccinia Venus, VACV mCherry inh)
Cc1ccccc1-n1c(O)c(/C=C2/C(c3ccccc3)=Nc3ccccc32)c(=O)[nH]c1=O	Marburg entry inh inconclusive, FMDV antiviral 22µM, VACV mCherry inh inconclusive, LASV entry inh inconclusive
Cn1c(=O)c2c(ncn2CCOc2cccc(Br)c2)n(C)c1=O	HCMV antiviral -71, FMDV antiviral inconclusive (no result: Marburg entry inh, Vaccinia Venus, VACV mCherry inh, LASV entry inh)
COc1ccc(N2CC(NC(=O)c3ccc(S(=O)(=O)N4CCCCC4)cc3)CC2=O)cc1 (stereo unspecified)	HCMV antiviral inconclusive (no result: Marburg entry inh)
CCN(CC)CCCN(C(=O)c1ccco1)c1nc(-c2ccc(Cl)cc2)cs1	Marburg entry inh inconclusive, LASV entry inh inconclusive

Compound activity: PubChem BioAssay, National Center for Advancing Translational Sciences (NCATS)
